PGC1a acetyl inh: lowers PGC1a acetylation signal in U2OS cells; AlphaScreen anti-acetyl-lysine; with virally co-expressed GCN5 acetyltransferase; inhibition, % at 15.6 µM; 350,000 tested, 0.17% active; AID 651687;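 active = every replicate shows inhibition of at least 40%; inconclusive = mean inhibition at least 40% but some replicate below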;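 also: 0% = neutral control wells and 100% = positive control wells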
LMP1 NFkB inh: reduces LMP1-driven NF-kappaB luciferase signal; LMP1-induced NF-kappaB luciferase reporter cells, luminescence; inhibition, % at 12.5 µM; 350,000 tested, 0.69% active; in the data active = inhibition above about 41%; inconclusive = no clear call, values can overlap the other calls;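 also: 0% = neutral control wells and 100% = reference inhibitor control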
EWS-Fli block: inhibitors of EWS/Fli oncoprotein transcriptional activity | A673 NR0B1-luciferase reporter, viability-normalised | AID 651661 | 350,000 tested, 0.67% active | inhibition, % at 12.6 µM;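 active = mean inhibition of at least 50% after viability correction, with every replicate also passing that limit; inconclusive = mean reaches 50% but only one of two replicates passes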;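 also: firefly luciferase signal divided by Alamar Blue viability fluorescence both relative to DMSO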
LGR2 antag: Drosophila LGR2 receptor signaling inhibition | 380,000 tested, 0.35% active | HEK293 LGR2, CRE-luciferase, bursicon-stimulated, 4 h | AID 720647 | inhibition, % at 9.99 µM;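 active = drop in luminescence signal, shown as inhibition above about 50% in the replicate tests, limit read from the data, passing the limit was not always enough; inconclusive = probably only some replicates passing the limit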;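 also: agonist challenge used bursicon conditioned medium at about half maximal strength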
TRPM1 prom inh: reduces MITF-dependent TRPM1 promoter luciferase signal | inhibition, % at 12.5 µM | SK-MEL-5 TRPM1 promoter luciferase, 24 h | 330,000 tested, 0.83% active | AID 488899;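 active = mean inhibition across replicates of 60% or more, whatever share of single replicates reaches that level; inconclusive = some that reach 60%, reason not given; inactive = mean inhibition across replicates below 60%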
PAX8 reporter: inhibitors of PAX8 transcriptional activity in RMG-I cells; AID 652154; RMG-I TPO-luciferase reporter, SteadyGlo, 24 h; inhibition, % at 12.6 µM; 360,000 tested, 1.2% active;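 active = mean replicate inhibition at least 60% with every replicate also reaching 60%; inconclusive = only one of the two criteria is met; inactive = mean below 60% and not all replicates reaching 60%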;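 also: luciferase light reporting Pax8 driven TPO promoter activity; plate controls were median of neutral control wells for no effect and mitoxantrone controls for full effect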
* = called active by the depositor; ? = inconclusive; . = no result given. A selection: hits, their analogues and other compounds. The true share with any hit is near 2.2%.

SMILES	PGC1a acetyl inh	LMP1 NFkB inh	EWS-Fli block	LGR2 antag	TRPM1 prom inh	PAX8 reporter
COc1ccc(NC(=O)Nc2cccc3c2O[C@@H](CN(C)Cc2ccc(Cl)c(Cl)c2)[C@@H](C)CN([C@H](C)CO)C3=O)cc1	3	.	1	.	.	.
CN(C)S(=O)(=O)c1ccc(-c2csc(N/N=C/c3ccco3)n2)cc1	7	25	9	102*	72*	49
Cc1ccccc1Cn1ccc(=NCc2ccccc2)cc1	.	.	13	5	.	85*
O=c1cc(-c2ccccc2)oc2ccc(Br)cc12	-12	-9	-6	6	-47	-194
O=C(CCS(=O)(=O)c1ccccc1)Nc1nncs1	4	15	-27	2	1	67*
C[C@@H]1CCCCO[C@H](CN(C)C(=O)Nc2ccc(C(F)(F)F)cc2)[C@@H](C)CN([C@@H](C)CO)C(=O)c2cc(NC(=O)Nc3ccc(C(F)(F)F)cc3)ccc2O1	10	.	-4	-2	.	89*
O=C(NCCCN1CCOCC1)C(=O)N/N=C/c1c2ccccc2cc2ccccc12	18	12	.	-6	21	72*
C[C@H]1CN([C@@H](C)CO)C(=O)Cc2cc(NC(=O)CCN3CCOCC3)ccc2O[C@H]1CN(C)Cc1ccc(C(F)(F)F)cc1	0	.	60*	7	.	-2
Nc1ccc2ccccc2c1[N+](=O)[O-]	2	0	-3	-15	5	1
Cc1cc(NC(=O)CSc2nc(-c3cccs3)nc3ccccc23)no1	.	22	58*	-17	11	27
CC(=O)c1cccc(-c2ccnc3c2CC(C(=O)NCC2CC2)O3)c1 (centres undefined)	-58	.	16	-3	.	12
C=C1C(=O)[C@]23C[C@H]1CC[C@H]2[C@]1(C)[C@@H](OC(C)=O)CC[C@@](C)(C(=O)OC)[C@H]1C[C@@H]3OC(C)=O	94*	.	61*	29	.	117*
C[C@H]1CN([C@@H](C)CO)S(=O)(=O)c2ccc(C3=CCCC3)cc2O[C@@H]1CN(C)Cc1ccccc1F	-8	.	33	0	.	16
COc1ccc(CN(C)C[C@@H]2Oc3c(NC(=O)C4CCCCC4)cccc3C(=O)N([C@H](C)CO)C[C@H]2C)cc1	-3	.	-3	-9	.	64*
COc1cccc(NC(=O)N(C)C[C@@H]2Oc3ncc(/C=C/c4ccccc4)cc3C(=O)N([C@@H](C)CO)C[C@@H]2C)c1	-7	.	0	4	.	9
CCOC(=O)N1CCC(NC(=O)c2ccc3c(c2)N=C(C)c2c(C)ccc(C)c2S3)CC1	-22	12	44	7	59	96*
CC(C)CC#Cc1ccc2c(c1)O[C@@H](CN(C)Cc1ccc3c(c1)OCO3)[C@@H](C)CN([C@@H](C)CO)S2(=O)=O	-21	.	58*	-16	.	.
Nc1ccc(-c2nc3ccc(N)cc3[nH]2)cc1	.	-4	2	-39	4	45
O=C1/C(=C\c2cccnc2)SC(=S)N1C1CCS(=O)(=O)C1 (centres undefined)	-17	19	0	55*	53	.
C[C@@H]1CN([C@@H](C)CO)C(=O)c2cc(Br)cnc2O[C@@H]1CN(C)C(=O)C1CCOCC1	6	.	-14	-4	.	.
O=C(NCc1cccnc1)/C(=C\c1ccc(-c2ccc(Br)cc2)o1)S(=O)(=O)c1ccccc1	.	63*	59*	102*	100*	30
CCc1ccn2cc(-c3cc(-c4ccccc4)no3)nc2c1	6	70*	75*	103*	78*	83*
CC12C(=O)N(c3nccs3)C(=O)C1(C)C1CCC2O1 (centres undefined)	3	.	8	-7	.	-10
CCN1C[C@@H](C)[C@H](OC)CN(C)C(=O)c2cc(NC(=O)NC(C)C)ccc2OC[C@H]1C	7	.	10	8	.	.
CC(C)N(C(=O)COC(=O)c1ccccc1C(=O)c1ccc(Cl)c([N+](=O)[O-])c1)C(C)C	.	-6	?	94*	45	36
SMILES	PGC1a acetyl inh	LMP1 NFkB inh	EWS-Fli block	LGR2 antag	TRPM1 prom inh	PAX8 reporter
O=C(N/N=C/c1c(O)ccc2ccccc12)c1ccc(CO)nc1	.	19	4	.	46	71*
CCCCOc1ccc(C)cc1CN(CCO)CCO	.	0	.	.	-7	.
COc1cc(C(c2sc3nc(C)nn3c2O)N2CCc3ccccc3C2)cc(OC)c1OC (centres undefined)	-9	86*	8	-4	-11	13
CC(Oc1cccc(Cl)c1)C(=O)Nc1nc(-c2ccccn2)cs1 (centres undefined)	-3	5	35	8	64*	71*
COc1ccc(NC(=O)C(=O)NCCC2CCCCN2S(=O)(=O)c2ccccc2)cc1 (centres undefined)	-15	1	52*	-1	30	41
N/C(=N\OC(=O)CCCc1ccccc1)c1ccc([N+](=O)[O-])cc1	.	2	.	-6	2	-4
COc1ccc(-c2cc3nc4n(c(=O)c3s2)CCC4)cc1	2	52*	?	87*	51	.
C/C(=N/NC(=O)c1ccccn1)c1ccncc1	6	-6	-68	-18	-33	-69
Cc1ccc(S(=O)(=O)N(C)C[C@@H]2Oc3ccc(NC(=O)Nc4c(C)noc4C)cc3C(=O)N([C@H](C)CO)C[C@@H]2C)cc1	-13	.	-9	-4	.	-9
C[C@@H]1CN([C@H](C)CO)C(=O)c2cccc(NC(=O)c3ccc(-c4nccs4)cc3)c2O[C@H]1CN(C)C(=O)Nc1ccccc1	2	.	0	12	.	.
Cc1cccc(/C(N)=N/OC(=O)c2ccc(Br)o2)c1	.	-28	.	-29	-57	-123
C[C@H]1CCCCO[C@H](CN(C)Cc2ccncc2)[C@@H](C)CN([C@@H](C)CO)C(=O)c2cc(NC(=O)NC3CCCCC3)ccc2O1	13	.	0	-4	.	6
O=C(Nc1ccc(N2CCCC2)c(Cl)c1)c1ccc([N+](=O)[O-])o1	17	-77	-3	-38	73*	47
C[C@H]1CCCCO[C@@H](CN(C)Cc2ccccc2)[C@@H](C)CN([C@@H](C)CO)C(=O)c2cc(NS(=O)(=O)c3ccccc3)ccc2O1	0	.	11	-2	.	7
CCOc1c(Br)cc(CNc2ccc3c(c2)OCCO3)cc1OC	-17	19	.	.	56	.
C[C@H]1CN([C@@H](C)CO)C(=O)Cc2cc(NC(=O)Cn3cnnn3)ccc2O[C@@H]1CN(C)Cc1ccncc1	2	.	-4	2	.	-3
CCCC#Cc1cnc2c(c1)C(=O)N([C@H](C)CO)C[C@H](C)[C@H](CN(C)S(=O)(=O)c1cccc(OC)c1)O2	-3	.	-5	4	.	26
C[C@@H]1CN([C@H](C)CO)C(=O)Cc2cc(NC(=O)CCN3CCOCC3)ccc2O[C@H]1CN(C)Cc1ccc(C(F)(F)F)cc1	-2	.	-7	6	.	-9
CC(=O)Nc1ccc2c(c1)Cc1cc(N3C(=O)C=CC3=O)ccc1-2	11	11	20	6	78*	36
CCn1c(SC(C)C(=O)OC)nnc1-c1c[nH]c2ccccc12 (centres undefined)	8	75*	5	3	9	4
COc1ccc(NC(=O)Nc2ccc3c(c2)[C@@H]2C[C@@H](CC(=O)N4CCc5ccccc5C4)O[C@H](CO)[C@@H]2O3)cc1	-13	.	-6	5	.	71*

Assay outcomes: PubChem BioAssay, Broad Institute
